Source: PubChem
Tau ThT inhib = inhibitors of human tau fibril formation, thioflavin T binding. recombinant tau K18 P301L, heparin-induced fibrillization, ThT fluorescence. Potency, µM (doses to about 57.4 µM), actives largely listed as inhibitors. actives 2.1% (n = 270,000). AID 1460. P10636; further: nearly all actives have a fitted effect of over 55% in size
Target sequence (P10636 561-689 P618L limits assumed): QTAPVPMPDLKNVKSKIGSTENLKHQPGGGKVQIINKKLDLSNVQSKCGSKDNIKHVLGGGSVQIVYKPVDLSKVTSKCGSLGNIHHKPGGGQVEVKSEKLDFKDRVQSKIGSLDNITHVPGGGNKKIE
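Using a mix of unlabeled (15 uM) and Alexa 594-labeled (0.24 uM) tau K18 P301L, heparin-triggered fibrillization over 6 hr at 37 C was scored by ThT fluorescence.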
Tau fibril FP = tau fibrillization inhibition (FP). K18 P301L tau heparin fibrillization, Alexa594 FP, 6 h. Potency, µM (highest dose often 57.7 µM), actives largely listed as inhibitors. actives 0.39% (n = 280,000); further: nearly all actives have a fitted effect of over 55% in size
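Human K18 P301L fragment (15 uM unlabeled plus 0.24 uM Alexa 594-labeled) in 100 mM sodium acetate pH 7 with compound, aggregation induced by 20 uM heparin for 6 hr at 37 C. ThT (30 uM) added for 1 hr, then Alexa 594 FP read.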
USP1-UAF1 inh = inhibitors of human USP1/UAF1 deubiquitinase | O94782 | recombinant USP1/UAF1, Ub-Rhodamine cleavage fluorescence | Potency, µM (doses to about 57.1 µM), usual class: inhibitors | actives 0.23% (n = 390,000); further: nearly all actives have a fitted effect of over 60% in size
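Step one: compound is pinned into 1nM USP1/UAF1 in HEPES pH 7.8 buffer with TCEP. Step two: 15 min room-temperature incubation. Step three: Ub-Rho (150nM final) starts cleavage, tracked by fluorescence over six one-minute reads.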
Coupling enz = inhibits coupling enzyme system, counter-screen for aldolase hits; actives 0.67% (n = 290,000); AID 2472; coupling enzyme system counterscreen, AmpLite Red fluorescence; activity change, negative = inhibition, % at 58.2 µM, hits read low; in the data active means activity change below about -30%
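Counterscreen of the coupled detection system alone, without aldolase: glyceraldehyde-3-phosphate coupling enzymes plus AmpLite Red readout. Compounds at 57.5 uM final, 10 min RT preincubation, 20 min RT reaction, fluorescence 525/598 nm.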
Tau fluor counter = counter-screen for tau fibril formation inhibitors; actives 0.93% (n = 280,000); tau K18 P301L Alexa594 fluorescence, heparin fibrillization; Potency, µM (highest dose often 57.7 µM); further: nearly all actives have a fitted effect of over 55% in size
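Human tau K18 P301L (15 uM unlabeled, 0.24 uM Alexa 594-labeled) in 100 mM sodium acetate pH 7 with 20 uM heparin, 6 hr at 37 C. ThT 30 uM added, 1 hr ambient; Alexa 594 FP and total fluorescence read at 555/632 nm.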
Hits are given with their value; i = inactive; ? = inconclusive; nt = no result given; [ ] = remark or other dose. A selection: hits, their analogues and other compounds. The true share with any hit is near 2.3%. Unless noted, the call rests on the fitted dose curve; in most records, active means well fitted curve in the direction sought with a large enough effect; inconclusive means small, poorly fitted or top-dose-only effect, or another doubt; inactive means no such curve, though single readings can be large; an effect the other way counts as inactive or inconclusive.

SMILES	Tau ThT inhib	Tau fibril FP	USP1-UAF1 inh	Coupling enz	Tau fluor counter
COC(=O)c1c(C)c2c(C)cc3ccccn3c-2c1C(=O)OC	12.6µM	i	i	i	?
CC1=NN(c2ccccc2)C(c2ccco2)C1 (configuration not stated)	nt	nt	i	nt	nt
CC(=O)Nc1ccc(NC2=C/C(=N/S(=O)(=O)c3cccs3)c3ccccc3C2=O)cc1	?	?	15.8µM	-35.1	5.01µM[quencher]
CCOC(=O)c1ccc(Oc2cn[nH]c2-c2ccc(O)cc2O)cc1	?	?	i	i	13µM[quencher]
CC(N=Cc1cccc(O)c1O)c1ccccc1 (configuration not stated)	5µM	?	?	-39	?
CCc1nn(-c2ccccc2)c2nc(-c3ccc(O)cc3)c3cc(OC)c(OC)cc3c12	i	?	i	nt	?
C=CCC(C)(O)c1ccccc1 (configuration not stated)	i	i	nt	i	i
CCCC[C@@H]1CCCO[C@@](C(=O)NCCN2CCOCC2)(C(F)(F)F)C1	nt	nt	nt	i	nt
COC(=O)c1c(NC(=O)/C(C#N)=C/c2ccccc2)sc2c1CCC2	i	i	i	nt	i
Cc1cc(-c2ccccc2)nc(N/N=C/c2ccccc2)n1	nt	nt	i	i	nt
NC(=O)CC(NC(=O)c1ccccc1)c1ccc(NCCc2ccc(Cl)cc2)c([N+](=O)[O-])c1 (configuration not stated)	12.6µM	i	i	i	?
Cc1cccc(NC(=O)CSc2nc(C3CCCC3)nc3c2c(=O)n(C)c(=O)n3C)c1C	i	i	i	nt	i
C/C(=N\Nc1ccc([N+](=O)[O-])cc1)c1ccc(N)cc1	i	i	i	i	i
Cc1ccc(C(=O)OCn2ncc(Cl)c(Cl)c2=O)cc1	i	i	i	i	i
N#C/C(=C\c1ccc(-c2ccc(Cl)c(C(=O)O)c2)o1)c1nc2ccccc2[nH]1	?	i	31.6µM	nt	?
CC12CN3CC(C)(CN(C1)C3c1ccc3ccccc3c1O)C2=O (configuration not stated)	?	i	i	-47.9	i
O=C1NC(=Nc2ccccc2)/C(=C/c2ccco2)S1	22.4µM	i	i	i	?
Cc1nc(COC(=O)c2ccc(CO)cc2)cs1	i	i	i	i	i
CCOc1ccc(C(=O)/C=C/c2ccc(OC)c(OC)c2)cc1	?	i	i	i	i
Cc1cccc(NC(=O)c2c(NC(=O)c3ccccc3)sc3c2CCCC3)c1	10µM	?	i	nt	?
CNC(=O)c1cc2cccc(OC)c2oc1=O	i	i	i	i	i
COc1ccc(-c2[nH]c(-c3ccc(C)cc3)nc2SCC(=O)NC2CCCC2)cc1	?	i	i	i	?
Cn1nc(C(=O)N2CCN(c3ccc(F)cc3)CC2)c2c1-c1ccccc1SC2	i	i	i	nt	7.08µM[quencher]
Cc1ccc(NC(=O)c2ccc(NCCN)c([N+](=O)[O-])c2)cc1	14µM	i	i	i	i
Cc1ccc(-c2nc(Nc3ccc(O)cc3)c3ccccc3n2)cc1	nt	nt	i	i	nt
SMILES	Tau ThT inhib	Tau fibril FP	USP1-UAF1 inh	Coupling enz	Tau fluor counter
C/C(CCN1CCCc2nc(C)c(C)cc21)=N\O[C@@H](C)CN1CCCc2nc(C)c(C)cc21	?	?	nt	i	?
Cc1ccccc1Oc1cc(NC(=O)Cn2cnc([N+](=O)[O-])c2)cc([N+](=O)[O-])c1	?	?	i	i	13µM[quencher]
COc1ccc(NC(=S)Nc2ccc(N)c([N+](=O)[O-])c2)cc1	15.8µM	i	i	i	?
Cn1c(=O)n(C)c2cc3[nH]cnc3cc21	nt	nt	i	i	nt
O=S(=O)(c1ccc(F)cc1)N1CN(Cc2ccco2)c2nc3ccccc3nc21	32µM	?	i	i	?
CCOc1ccc(/C=C/C(=O)c2cc(Br)ccc(=O)c2O)cc1	4.47µM	?	?	i	?
COc1ccc(-c2cn3cc(C)ccc3n2)cc1OC	?	i	i	i	i
Cc1ccc(NC(=O)Cn2c(=O)c(CNc3ccccc3)cc3cc4c(cc32)OCCO4)cc1	i	?	?	nt	?
Cc1ccc(N=Cc2cccc(O)c2O)c(C)c1	3.2µM	8.9µM	nt	i	?
CC(=O)Nc1sc(/C(C#N)=C/c2ccc(Cl)c(Cl)c2)nc1-c1ccc(C)cc1	?	i	i	-44	i
COc1ccccc1NC(=O)c1c(NCc2ccc(OC)c(OC)c2OC)sc2c1CCC2	?	i	i	nt	i
COc1ccc(Nc2nc(N)c3cc(OC)c(OC)cc3n2)cc1	?	?	i	nt	11µM[quencher]
O=C(NNc1cc(Br)c(O)c(Br)c1)c1ccccc1	5µM	16µM	i	i	?
C=C(C(C)=O)C(O)c1ccco1 (configuration not stated)	28µM	?	nt	i	i
COc1cc(NC(=O)c2cc3ccccc3cc2O)c(OC)cc1Cl	?	i	i	i	?
COCCNC(=O)CSc1nc2cc(OC)c(OC)cc2c(=O)n1Cc1ccc(OC)cc1	i	i	i	i	i
COc1ccc(NCc2cc3cc4c(cc3n(CC(=O)Nc3ccc(F)cc3)c2=O)OCCO4)cc1	i	?	i	nt	11.2µM[quencher]
CCOC(=O)c1ccc(NC(=O)c2c(NCc3sccc3C)sc3c2CCCCC3)cc1	32µM	i	?	nt	i
CC1CCCCC12NC(=S)N(c1ccccc1)N2 (configuration not stated)	25.1µM	?	i	i	i
O=C(CCl)Nc1nc(-c2ccco2)c(-c2ccco2)s1	?	i	i	i	12.6µM[quencher]
Cc1ccc(NC(=O)c2sc(-n3nc(C)c(Cc4ccc5c(c4)OCO5)c3C)nc2C)cc1C	i	i	i	nt	i
Oc1ccc2ccccc2c1C=NC1CCCCC1	25µM	?	i	i	?
COc1cccc(C(=O)NCC(c2ccc(N(C)C)cc2)N2CCCC2)c1OC (configuration not stated)	i	i	i	nt	i
CC(=O)Nc1ccc(NC(=O)c2ccc(-c3ccc([N+](=O)[O-])cc3)o2)cc1	nt	nt	i	i	nt
Cc1cccc(NC(=O)c2nc[nH]c2C(=O)N[C@@H](Cc2ccccc2)C(=O)OC(C)(C)C)c1	?	8.9µM	?	i	?
COCCNC(=O)CSc1nc(-c2ccccc2)[nH]c1-c1ccc(OC)cc1	i	?	i	nt	i
COc1ccc(/C=N/NC(=O)C[n+]2ccccc2)c(OC)c1	i	i	i	i	i
CN(C)CCCn1cc(C2=C(c3c[nH]c4ccccc34)C(=O)NC2=O)c2ccccc21	13µM	i	nt	i	20µM[quencher]
Cc1ccc(-c2nc(SCC(=O)NCC3CCCO3)c(-c3ccccc3)[nH]2)cc1 (configuration not stated)	i	i	i	i	?
